Compound activity (PubChem)
Sampled rows, rich in hits. Any-hit rate of the full collection: about 3.1%.
ASM inhibitor = human S-ASM enzyme inhibition | Potency, µM (doses to about 57.5 µM), inactives show at the top dose activity change, negative = inhibition, most hits filed as inhibitors | placental ASM, HMU-PC fluorogenic substrate, 60 min | AID 504937 | 0.006% of 340,000 active | P17405
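Human placenta-derived ASM preincubated with compound 10 min at room temperature, then reacted with 9 uM (final) fluorogenic HMU-PC substrate for 60 min at 37 C. Stop solution raises pH to 10; fluorescence read at Ex 386/Em 447 nm.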
Pin1 inh = blocks the human prolyl isomerase Pin1; 0.009% of 390,000 active; Potency, µM (titrated, usually from 115 µM), for inactives: at the highest dose activity, negative = inhibition, hits mostly inhibitors; Q13526; AID 504891; Pin1 FP peptide displacement, HiFluor488, 10 min; active = well fitted inhibition curve with a large enough effect in the polarisation, with a control signal flat, not every such curve was filed as active; inconclusive = small, poorly fitted or top-dose-only effect, or effect the other way, or a change in a side signal; inactive = no such curve, though single readings can be large or run the other way; the % refers to the polarisation; note: % is set by controls: 0 for no effect and ±100 for the full control effect
Target sequence (Q13526 whole entry, looked up): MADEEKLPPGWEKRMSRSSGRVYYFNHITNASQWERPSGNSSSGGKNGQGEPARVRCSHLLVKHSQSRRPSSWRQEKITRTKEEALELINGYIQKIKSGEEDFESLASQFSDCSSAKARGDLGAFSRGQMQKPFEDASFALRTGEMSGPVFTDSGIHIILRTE
VDR inhibitor = vitamin D3 receptor (human) inhibition; 0.93% of 400,000 active; Potency, µM, inactives show max response, negative = inhibition, most hits filed as inhibitors; P11473; VDR-SRC2-3 peptide fluorescence polarization, 2 h; note: % is set by controls: 0 for no effect and ±100 for the full control effect
Target sequence (P11473 whole entry, looked up): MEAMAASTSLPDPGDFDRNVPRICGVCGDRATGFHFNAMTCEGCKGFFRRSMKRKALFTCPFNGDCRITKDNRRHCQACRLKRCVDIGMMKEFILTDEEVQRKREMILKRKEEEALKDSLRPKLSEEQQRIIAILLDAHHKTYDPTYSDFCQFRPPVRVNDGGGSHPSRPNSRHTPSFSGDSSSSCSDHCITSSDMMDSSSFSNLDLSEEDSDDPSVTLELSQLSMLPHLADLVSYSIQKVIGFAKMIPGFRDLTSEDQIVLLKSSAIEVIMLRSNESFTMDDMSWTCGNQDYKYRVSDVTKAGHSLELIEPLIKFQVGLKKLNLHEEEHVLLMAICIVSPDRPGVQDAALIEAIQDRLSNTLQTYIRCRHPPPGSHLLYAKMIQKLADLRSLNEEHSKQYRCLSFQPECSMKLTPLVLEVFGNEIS
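Fluorescence polarization assay measuring small-molecule disruption of VDR binding to the coregulator peptide SRC2-3. Compounds were pin-transferred (23 nl) into the reagent mix and incubated 2 h at room temperature before reading.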
PLK1 PBD block = inhibitors of human PLK1 polo-box domain binding; Plk1 PBD binding of FITC phosphopeptide, fluorescence polarization; Potency, µM, inactives show max response, negative = inhibition, usual class: inhibitors; 2.8% of 360,000 active; AID 720504; P53350; note: series mostly up to about 57 µM; % is set by controls: 0 for no effect and ±100 for the full control effect; nearly all actives have a fitted effect of over 65% in size
Tb PFK inh = blocks T. brucei phosphofructokinase | 0.17% of 330,000 active | AID 485367 | O15648 | T. brucei PFK, ADP-Glo luminescence | Potency, µM (highest dose often 57.5 µM), for the others: at the top dose activity, negative = inhibition, usual class: inhibitors;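 note: 0% = uninhibited 1x PFK enzyme wells and -100% = no-enzyme wells; nearly all actives have a fitted effect of over 60% in size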
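Compounds were pin-transferred as a titration series up to 57 uM into substrate buffer (0.5 mM F6P, 0.1 mM ATP, pH 8.0), then 1.25 nM PFK was added and reactions ran 45 min before ADP-Glo detection.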
TDP1 block = TDP1 (human) enzyme inhibition | 0.28% of 350,000 active | Potency, µM (series often up to 130 µM), for inactives: top-dose activity change, negative = inhibition, hits mostly inhibitors | Q9NUW8 | recombinant TDP1, AlphaScreen DNA substrate cleavage; note: % is set by controls: 0 for no effect and ±100 for the full control effect; nearly all actives have a fitted effect of over 40% in size
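AlphaScreen read-out: signal falls as enzyme removes the 3' tyrosine-FITC from a 5'-biotinylated DNA oligo (15 nM, 5 min, RT). Enzyme was E. coli-made recombinant Tdp1 at 1 nM, exposed to compound for 15 min beforehand; beads 10 ug/ml, 10 min.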
* = called active by the depositor; ? = inconclusive; nt = not tested or not shown; [ ] = another dose, or the depositor's remark. Unless noted, calls come from the whole dose curve; as a rule, active = well fitted curve in the direction sought with a large enough effect; inconclusive = small, poorly fitted or top-dose-only effect, or another doubt; inactive = no such curve, though single readings can be large; an effect the other way counts as inactive or inconclusive. Potency is the fitted concentration of half-maximal effect.

SMILES	ASM inhibitor	Pin1 inh	VDR inhibitor	PLK1 PBD block	Tb PFK inh	TDP1 block
CCOC(=O)c1c(N)sc(C(=O)Nc2ccccc2)c1C	-10%	-14%	?	21µM*	-3%	5%
N#Cc1ccc(C(=O)Nc2nnc(-c3cccs3)o2)cc1	0%	2%	?	27µM*	7%	nt
Cc1cc(SCC(=O)N(CC(C)C)c2c(N)n(CC(C)C)c(=O)[nH]c2=O)nc2ccccc12	4%	12%	?	13µM*	0%	0%
CCOC(=O)Cn1c(=O)n(C2CCCCC2)c2nc(-c3ccc(Cl)cc3)nc(C(N)=O)c21	nt	-1%	-10%	nt	nt	7%
Cc1noc(C)c1S(=O)(=O)N1CCc2nc(COc3ccccc3)c3c(c2C1)CO[C@@H](C)C3	nt	nt	nt	nt	nt	7%[12.3 µM]
CC(=O)Nc1ccc2c(c1)OCCO2	1%	?	11%	-5%	-1%	-2%
Cn1c(=O)c2c(nc(SCC(=O)Nc3ccccc3F)n2Cc2ccccc2F)n(C)c1=O	nt	1%	11%	nt	nt	8%
COc1ccc2cc(S(=O)(=O)N3CCCC(C)C3)ccc2c1 (stereo unspecified)	-1%	-5%	89µM*	27µM*	0%	-9%
CC(C)NC(=O)Nc1ccc2c(c1)CC(=O)N([C@@H](C)CO)C[C@H](C)[C@@H](CN(C)C(=O)NC1CCCCC1)O2	-5%	-3%	89µM*	-15%	-3%	0%
Nc1ccc(-c2c3ccc(=O)cc-3oc3cc(O)ccc23)cc1C(=O)O	-2%	?	0%	13µM*	1%	nt
Cc1c2c(c(O)c3c(O)cccc13)C(=O)O[C@H]2C1C(N(C)C)C(O)=C(C(N)=O)C(=O)[C@H]1O (stereo partly specified)	nt	nt	16µM*	nt	nt	nt
COC(=O)c1sc(N2C(=O)C(O)=C(C(=O)c3ccc(C)o3)C2c2cccs2)nc1C (stereo unspecified)	16%	15%	-15%	27µM*	-8%	8%
CC#CCN1c2ccccc2[C@]23C[C@@H](C(=O)OC)N(S(=O)(=O)c4ccc(C#N)cc4)C2=NC(C(=O)OC)=C(C(=O)OC)[C@H]13	nt	nt	nt	nt	nt	8%[12.3 µM]
CCN(CC(=O)Nc1c(F)cccc1F)C(=O)c1ccc2ccccc2n1	7%	-3%	-14%	-11%	-3%	5%
CCOc1ccc(C(=O)NCCc2csc(-c3ccc(C(F)(F)F)cc3)n2)cc1OCC	nt	2%	2%	nt	nt	-1%
O=C(Nc1ccc(F)cc1)Nc1ccc(N2CCOCC2)c2nonc12	-2%	9%	-24%	-13%	0%	4%
Cc1ccc(S(=O)(=O)c2cnc(SCC(=O)Nc3cccc(Cl)c3)nc2N)cc1C	nt	13%	-7%	nt	nt	3%
CCCCCC(=O)Nc1cccc(C2=NOC3(C2)C[C@@H](C(N)=O)N(C(=O)c2cc([N+](=O)[O-])cc([N+](=O)[O-])c2C)C3)c1 (stereo partly specified)	-16%	1%	13%	-5%	3%	4%
CC(C)[C@H](O)CC[C@@H](C)C1CC[C@H]2C3CC=C4C[C@@H](O)CC[C@]4(C)C3CC[C@]12C (stereo partly specified)	nt	nt	-9%	nt	nt	-1%
S=C(c1ccc(N2CCOCC2)cc1)N1CCOCC1	4%	2%	?	27µM*	-16%	-5%
c1ccc2c(c1)nnn2Cc1nnc2sc(-c3ccc4c(c3)OCCO4)nn12	-2%	-2%	8%	11µM*	-4%	3%
CC1(C)CC(=O)C(Sc2ccccc2C(=O)O)=C(O)C1	5%	-12%	-18%	-18%	0%	-13%
COc1cc(Cl)c(C)cc1NC(=S)NN	2%	2%	5%	27µM*	-23%	3%
Cc1ccc(N2CCN(CC(O)COc3cccc(C)c3)CC2)cc1 (stereo unspecified)	0%	2%	-7%	4%	2%	8%
COc1ccc(/C=C2\C(=O)OCc3cc(OC)c(OC)cc32)cc1OC	-7%	3%	-8%	-12%	0%	5%
SMILES	ASM inhibitor	Pin1 inh	VDR inhibitor	PLK1 PBD block	Tb PFK inh	TDP1 block
COC(=O)CC1C(=O)NCCN1C(=O)c1ccc2oc(C(C)C)nc2c1 (stereo unspecified)	0%	-4%	?	30µM*	2%	3%
CCOC(=O)c1c(NC(=O)CSc2nnc(-c3cccnc3)o2)sc(C(C)=O)c1C	-3%	74%	?	12µM*	1%	4%
O=C(O)C1C2C=CC(C2)C1C(=O)N1CCc2ccccc21 (stereo unspecified)	6%	-3%	1%	-7%	-1%	9%
Cc1ccc(-c2cn(-c3ccccc3)c(=S)[nH]2)cc1C	-4%	6%	-14%	30µM*	-26%	nt
O=C(CCCn1c(=O)c2ccccc2n(Cc2cccc(Cl)c2)c1=O)NCCc1ccc(Cl)cc1	nt	5%	27%	nt	nt	-3%
COCCN(Cc1ccc(C)c(Br)c1)C(=O)Cn1cnc(S(=O)(=O)N2CCCC2)c1	1%	-5%	-18%	9.5µM*	4%	2%
CCn1c(=O)cc(OCC(=O)O)c2ccccc21	1%	1%	-7%	-4%	1%	1%
COc1ccc(NC(=O)CCNC(=O)C2CCN(S(=O)(=O)c3ccccc3)CC2)cc1OC	nt	nt	nt	-10%	nt	nt
C[C@@]12C=Cc3occc3[C@H]1CC[C@@]13C[C@@H](CC[C@H]12)[C@@](O)(CO)C3	nt	nt	?	nt	nt	11%
Cc1ccc(Cl)cc1NC(=O)c1oc2ccc(S(=O)(=O)N(C)C3CCCCC3)cc2c1C	nt	5%	6%	nt	nt	-3%
O=C(c1ccccc1)n1nnc2ccccc21	1%	-1%	-9%	6µM*	nt	5%
C=C[C@@]1(C)CC(=O)[C@]2(O)[C@@]3(C)[C@H](O)CCC(C)(C)[C@@H]3[C@H](O)[C@H](OC(C)=O)[C@@]2(C)O1	nt	nt	10%	nt	nt	8%
Nc1ncnc2c1ncn2[C@@H]1O[C@H](CO)[C@H](O)[C@H]1O	nt	nt	nt	nt	nt	9%[56.1 µM]
C=C(C)C(=O)OCCOC(=O)C(=C)C	nt	nt	0%	nt	nt	6%
O=C(NCCCn1ccnc1)C(=O)Nc1ccccc1	4%	-11%	0%	30µM*	0%	5%
O=S(=O)(Nc1ccc(C(F)(F)F)cc1)c1cnc[nH]1	0%	-12%	3%	30µM*	-1%	1%
CC(=O)N[C@@H](CSC/C=C(\C)CCC=C(C)C)C(=O)O	nt	nt	0%	nt	nt	6%
CCN1C(=O)/C(=c2\sc3nc(=O)c(Cc4ccccc4)nn3c2=O)c2ccccc21	-1%	?	?	?	-8%	6%
CCC(=O)Nc1ccc(OC)cc1OC	3%	-9%	?	6.7µM*	5%	2%
C[C@@H]1CCC2[C@](C)(CO)[C@@H](O)CC[C@]2(C)[C@@]12CCC(CO)(CCO)O2 (stereo partly specified)	4%	-1%	2%	27µM*	4%	nt
